Structures are written as SMILES. A value given as a limit tells only on which side of the number the result lay.

As usually defined, the Kd is the constant that tells how readily two partners part at equilibrium. Read a high Kd as a looser complex.

For assay [1], the system named is RIPK1.
The test system of assay [2] is ROCK2.
For assay [3], the system named is RPS6KA4(Kin.Dom.1-N-terminal).
The subject of assay [4] is T1, RSK1(Kin.Dom.2-C-terminal).
T1 construct: gene RPS6KA1

Assay [5] has as its system T2, RSK2(Kin.Dom.2-C-terminal).
T2 construct: gene RPS6KA3

Assay [6] relates to T3, RSK4(Kin.Dom.1-N-terminal).
T3 construct: gene RPS6KA6

Assay [7] has as its system SRPK1.
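Note: kd values determined as follow-up on hits from a single-replicate KINOMEscan panel screen.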

In the case of `Nc1ncnc2occ(-c3ccc4c(c3)CCN4C(=O)Cc3cc(F)ccc3F)c12` [GSK2645446], binding in assay [1] was put at a Kd of 410 nM. With `c1ccc(-c2ccnc3[nH]ccc23)cc1` [SB-693578], the Kd in assay [2] amounted to 530 nM. This lies in the sub-micromolar range. Molecule `Cc1nccc(-c2c(-c3ccc(F)cc3)ncn2CCCN2CCOCC2)n1.Cl` [SB-282975] showed a Kd in assay [3] above 10 µM.

With `O=C1NC(=O)C(c2ccc(Cl)cc2)=C1Nc1cccc(Cl)c1` [SB-317651], the Kd in assay [3] is above 10 µM. In assay [4], `Cn1cnc2c(N)ncnc21` [SKF-97623] registered a Kd above 10 µM. `NS(=O)(=O)c1cccc(N/C=C2\C(=O)Nc3ccc(S(=O)(=O)Cc4c(Cl)cccc4Cl)cc32)c1` [GSK398099] returned a Kd in assay [4] above 10 µM.

Take `COc1ccc(Nc2nccc(N3CCC(NC(=O)C(C)c4ccc(Cl)cc4)CC3)n2)cc1` (stereo not drawn) [GSK1379812]: in assay [5], the equilibrium dissociation constant (Kd) is above 10 µM. In turn, `O=C(Nc1n[nH]c2nc(-c3cccs3)c(Br)cc12)C1CC1` [SB-735297] yielded a dissociation constant Kd in assay [6] of 3.8 µM. This lies in the single-digit micromolar range. Consider `Cn1cncc1C(=O)NC1CCN(c2ccnc(Nc3ccc(F)cc3)n2)C1` (stereo not drawn) [GSK1379717], for which the equilibrium dissociation constant (Kd) in assay [7] is above 10 µM.

The values above are taken from PMC5540273 (PLoS ONE, 2017).
